Assay results from PubChem BioAssay AID1416 (The Scripps Research Institute Molecular Screening Center, 2008).
Among all 220,000 compounds or so, about 370 (0.17%) were called active. The list comes from a sample in which actives are over-represented; it also holds similar structures and randomly drawn compounds. Values without a mark were called inactive.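 Rule for the calls: active = inhibition above the mean inhibition of all tested compounds plus 3 SD, set separately per screening campaign (cut at about 2.9% in these data); inactive = the rest.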

Target: Eukaryotic translation initiation factor 2-alpha kinase 3 (Homo sapiens) (UniProt Q9NZJ5)
Assay: block of dimerizer-induced PERK translation repression, primary screen, PERK inhibitor project, CHO PERK-DD cells, SEAP luminescence, HTS (AID 1416);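 note: PERK kinase domain activated by AP20187 dimerizer at 100 nM; 0% = DMSO with dimerizer and 100% = rapamycin at 8.4 µM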
Conditions: CHO PERK-DD fusion, SEAP luminescence translation reporter; at 5.6 µM; stronger effect = higher value

Eukaryotic translation initiation factor 2-alpha kinase 3 (Homo sapiens), sequence (Q9NZJ5 whole entry, looked up, the tested form may be a part): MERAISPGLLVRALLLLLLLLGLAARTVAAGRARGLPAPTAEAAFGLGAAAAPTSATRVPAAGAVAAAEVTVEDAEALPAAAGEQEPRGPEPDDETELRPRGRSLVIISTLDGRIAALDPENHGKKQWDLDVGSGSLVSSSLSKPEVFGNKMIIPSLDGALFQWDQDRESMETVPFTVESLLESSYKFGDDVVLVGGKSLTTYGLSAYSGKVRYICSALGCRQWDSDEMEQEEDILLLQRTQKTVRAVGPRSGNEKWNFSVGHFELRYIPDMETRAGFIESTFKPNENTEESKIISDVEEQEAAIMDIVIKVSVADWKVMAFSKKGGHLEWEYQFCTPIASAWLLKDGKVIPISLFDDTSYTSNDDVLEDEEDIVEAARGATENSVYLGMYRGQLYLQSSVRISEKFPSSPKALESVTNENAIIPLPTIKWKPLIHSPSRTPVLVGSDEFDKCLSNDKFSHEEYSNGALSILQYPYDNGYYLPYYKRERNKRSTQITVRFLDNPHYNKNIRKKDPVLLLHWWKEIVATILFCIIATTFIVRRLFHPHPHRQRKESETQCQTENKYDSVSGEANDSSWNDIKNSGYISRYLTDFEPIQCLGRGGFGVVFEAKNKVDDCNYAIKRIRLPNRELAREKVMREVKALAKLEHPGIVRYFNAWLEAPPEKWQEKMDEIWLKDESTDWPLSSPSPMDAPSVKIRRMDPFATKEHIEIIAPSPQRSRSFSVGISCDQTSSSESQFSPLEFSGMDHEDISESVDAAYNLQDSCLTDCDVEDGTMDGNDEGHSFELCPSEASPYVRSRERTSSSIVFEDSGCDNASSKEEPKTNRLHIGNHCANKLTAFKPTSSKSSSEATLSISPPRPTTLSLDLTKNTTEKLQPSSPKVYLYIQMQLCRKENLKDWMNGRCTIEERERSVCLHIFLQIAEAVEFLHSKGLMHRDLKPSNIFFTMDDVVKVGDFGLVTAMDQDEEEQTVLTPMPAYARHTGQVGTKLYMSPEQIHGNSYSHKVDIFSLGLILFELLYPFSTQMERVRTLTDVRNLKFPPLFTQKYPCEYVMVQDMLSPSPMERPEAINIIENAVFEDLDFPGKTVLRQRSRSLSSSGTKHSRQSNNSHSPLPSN

Row | SMILES | inhibition
1 | Cc1ccc(S(=O)(=O)Cc2cc(-c3ccc(Cl)cc3)no2)cc1 | 0.87%
2 | Cc1c(Cl)c([N+](=O)[O-])nn1CC(=O)NCC1CCCO1 (stereo not drawn) | 0.38%
3 | Cc1ccc(C)c(NC(=S)NNC(=S)Nc2ccc(C(C)C)cc2)c1 | 0.16%
4 | c1ccc(COc2nsnc2N2CCOCC2)cc1 | 1.4%
5 | C=CCSC(CC)(CC)C(N)=O | 2.98% (active)
6 | CCCS(=O)(=O)N1CCC(CCOc2ccccc2)(C(=O)OCC)CC1 | -0.64%
7 | CCCCC(CC(C)O)c1n[nH]c(=S)n1-c1ccccc1 (stereo not drawn) | 0.58%
8 | O=S(=O)(c1ccc(NC(=S)NN=C(C2CC2)C2CC2)cc1)N1CCOCC1 | 1.01%
9 | Nc1ccc(S(=O)(=O)Nc2nccc(/C=C/c3ccc(Br)s3)n2)cc1 | 1.17%
10 | CN(c1ccc(OCC(=O)NC2=NCCS2)cc1)S(=O)(=O)c1ccc(F)cc1 | 1.79%
11 | O=C(Nc1ccccc1)OCc1cn(-c2ccc(Cl)cc2)nn1 | 1.21%
12 | Cc1ccc(OCc2n[nH]c(=S)n2-c2ccc(C)cc2)cc1 | 0.51%
13 | CCOC(=O)Cc1ncccc1C(=O)Nc1ccc(OC(F)(F)F)cc1 | 0.3%
14 | Cc1nc(CN2CCN(C(=O)CCc3nnc(Cc4c[nH]c5ccccc45)o3)CC2)cs1 | 0.14%
15 | O=[N+]([O-])c1ccccc1NCc1ccccc1Cl | 0.13%
16 | Cc1cc(C)n(CC(O)CN(c2ccccc2)S(=O)(=O)c2ccc3ccccc3c2)n1 (stereo not drawn) | 0.84%
17 | O=C(Nc1ccc2cn[nH]c2c1)c1ccc(S(=O)(=O)N2CCOCC2)cc1 | 1.2%
18 | O=[N+]([O-])/C(N=Nc1ccccc1)=N\Nc1ccccc1 | 0.56%
19 | Cc1ccc(SCCC(=O)Nc2cc(C)on2)cc1 | 1.3%
20 | O=C(NCCc1ccc(F)cc1)c1n[nH]c2ccccc12 | 0.75%
21 | CC(=O)Nc1cccc(/C(C)=N/NC(=O)c2c(-c3ccccc3Cl)noc2C)c1 | -0.07%
22 | COc1cccc(Nc2nnc(SCC(=O)N3CC(=O)Nc4ccccc43)s2)c1 | 0.32%
23 | CC(=O)c1cc2c(cc1NC(=O)CN1CCCCCC1)OCO2 | -1.22%
24 | CCOc1c(Br)cc(/C=C2\C(=O)N(CCC#N)N=C2C)cc1OC | 1.06%
25 | Cc1nnc(SCC(=O)NC2CCCC2)s1 | 3.36% (active)
26 | Cc1ccc(C(C)(C)C)c(OCCCCN2CCCC2)c1 | -1.02%
27 | Cc1ccc2c(c1)NCC(C(=O)NC1CCC(C)CC1)O2 (stereo not drawn) | 0.88%
28 | Cc1ccc(N2C(=O)C(Cc3ccccc3)NC2=S)cc1 (stereo not drawn) | -0.27%
